# According to PubChem BioAssay (NCATS):
# Results filed as inconclusive are left out. Where a call stands in place of a potency, no number is given. Activity calls are given as the source filed them. Calls follow the shape of the dose curve; as a rule, active = well fitted inhibition curve with a large enough effect; inconclusive = small, poorly fitted or top-dose-only effect; inactive = flat fitted curve, though single readings scatter.
# Biological target: Calcium and integrin-binding protein 1 (Homo sapiens) (UniProt Q99828)
# Assay: Primary qHTS for Identification of Calcium Integrin Binding Protein 1 (CIB1) Competitor (AID 1508620);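 also: GST tagged CIB1 binding a fluorescein labelled alphaIIb integrin peptide tracer; top concentration of the series differs between compounds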
# Conditions: CIB1-GST / FITC-alphaIIb peptide fluorescence polarization; series mostly up to 114 µM
# How it was run: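 Fluorescence polarization competition: CIB1-GST (1 uM final) preincubated with compound 15 min at room temperature, then FITC-labeled alphaIIb peptide (100 nM final) added for another 15 min. Polarization read at Ex 480/Em 540.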
# Chain of Calcium and integrin-binding protein 1 (Homo sapiens) (Q99828 whole entry, looked up): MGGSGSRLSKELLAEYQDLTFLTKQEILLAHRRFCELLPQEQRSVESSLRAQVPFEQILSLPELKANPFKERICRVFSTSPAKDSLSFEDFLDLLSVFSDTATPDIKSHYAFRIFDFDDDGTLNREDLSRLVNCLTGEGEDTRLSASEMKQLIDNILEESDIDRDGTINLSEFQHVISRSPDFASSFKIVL
row,Compound,Potency
1,CC(O)c1cc2c(s1)c1cnn(Cc3ccccc3F)c(=O)c1n2C (stereo not given),inactive
2,COc1ccc2c(c1)Oc1nc(-c3ccc(C)cc3)nc(SCC(=O)Nc3cccc(C(=O)O)c3)c1C2,inactive
3,NC(=O)C1CCN(c2ncc(-c3cccc(N4CCOCC4)c3)s2)CC1,inactive
4,Cc1ccc(OCCn2c(CCNC(=O)c3ccc(C)cc3)nc3ccccc32)cc1,inactive
5,CC(=O)Nc1sc2c(c1C(=O)c1ccccc1)CCN(C(C)C)C2,inactive
6,c1ccc(CNCc2nnc(-c3cc4ccccc4[nH]3)s2)cc1,inactive
7,S=C(NCCCN(Cc1ccc(Cl)c(Cl)c1)c1ccc(Br)cn1)NCCc1cnc[nH]1,inactive
8,FC(F)(F)c1cccc(N2CCN(C(=S)Nc3ncnc4ccccc34)CC2)c1,inactive
9,N#Cc1nc(Nc2cccc(Cl)c2)nc(NC2CCCC2)n1,inactive
10,CC(=O)c1ccc(-c2csc(N3CCC(C(N)=O)CC3)n2)cc1,inactive
11,CN1CCN(c2cc(-c3nc(Nc4ccc(F)c(F)c4)c4ccccc4n3)ccn2)CC1,inactive
12,O=C(OCC#CCSc1nnc(-c2cccc(F)c2)o1)c1ccc(F)cc1,inactive
13,O=c1c2ccccc2nc2sc(Nc3cccc(N4CCNCC4)c3)nn12,inactive
14,CC(C)(C)OC(=O)N1CCN(c2ccc(NCc3cnc(-c4ccc(C#N)cc4)s3)cc2)CC1,inactive
15,COc1ccc(Nc2nc(-c3ccncc3)nc3ccccc23)cc1F,inactive
16,O=C(/C=C/c1cccc(Cl)c1)Nc1cccc([S+](=O)([O-])Nc2ccccc2F)c1,inactive
17,Oc1cccc2cc(-c3ccncc3)cnc12,inactive
18,O=C1CCc2cc(S(=O)(=O)Nc3ccc(-c4ccccc4)cc3)ccc2N1,inactive
19,O=C1CCc2cc(Cl)c(S(=O)(=O)Nc3ccc(Cl)c(Cl)c3)cc2N1,inactive
20,COc1cccc(NC(=S)N2CCN(c3cccc(Cl)c3Cl)CC2)n1,inactive

row,Compound,Potency
1,Cn1cc(C[C@H](C(=O)O)N2C(=O)c3ccc(C(=O)O)cc3C2=O)c2ccccc21,inactive
2,S=C(Nc1cc(Cl)ccn1)N1CCN(c2ccc3ccccc3n2)CC1,inactive
3,COc1ccc(C2Nc3ccccc3C(=O)N2Cc2ccncc2)cc1COc1ccc(NC(C)=O)cc1 (stereo not given),inactive
4,Cc1cc2c(s1)c1cnn(Cc3ccc(-n4cncn4)cc3)c(=O)c1n2C,inactive
5,O=c1c2ccccc2nc2sc(NCc3ccc(Sc4ccccc4)cc3)nn12,inactive
6,N#Cc1nc(Nc2ccccc2)nc(NC2CCCCC2)n1,inactive
7,O=C1CCCC2=C1C(c1[nH]ncc1Cl)NC(=NCc1ccccc1)N2 (stereo not given),inactive
8,N#CC1CCN(c2nc(-c3ccc(Br)cc3)cs2)CC1,inactive
9,COc1cccc(C2c3c(ncn(CCCN4CCOCC4)c3=N)Oc3ccc4ccccc4c32)c1 (stereo not given),inactive
10,Cc1ccc(S(=O)(=O)N2CCN(c3nc(C#N)nc4ccccc34)CC2)cc1,inactive
11,CCOc1ccc(CCNC(=O)c2ccc(C3(C(F)(F)F)N=N3)cc2)cc1OCC,inactive
12,COc1ccc(OC)c(-c2nnc3n2N=C(c2ccc(OC)c(OC)c2)CS3)c1,inactive
13,N#Cc1ccc(-c2ccc(C3Nc4ccccc4C(=O)N3O)o2)cc1 (stereo not given),inactive
14,CC(C)(C#CCSc1nnc(-c2cccc3ccccc23)o1)OC(=O)c1ccc(F)cc1,inactive
15,O=C(Oc1cccnc1)c1cccs1,inactive
16,c1ccc(CNc2nc(-c3cccs3)nc3ccccc23)cc1,inactive
17,Clc1ccccc1-c1nc(NCc2ccc(-c3cccnc3)cc2)c2ccccc2n1,inactive
18,O=C(Nc1cccnc1)c1ccco1,inactive
19,CC(=O)Nc1sc2c(c1-c1ccc(N3CCN(C(C)=O)CC3)nc1)CCNC2,inactive
20,Cc1cccc(C(=O)NCC(=O)OC(C(=O)Nc2cc(C(F)(F)F)ccc2Cl)c2ccccc2)c1 (stereo not given),inactive
